# D3 antag: blocks the human D3 dopamine receptor. D3R cells, DiscoveRx beta-arrestin luminescence, antagonist mode; hits give low values. max response, negative = inhibition, %. AID 652054. P35462. 360,000 tested, 2.5% active; in the data active = max response below about -50%; inconclusive = no clear call, values can overlap the other calls; also: % is scaled to controls: 0 for no effect and ±100 for the full control effect
# Target sequence (P35462 whole entry, looked up): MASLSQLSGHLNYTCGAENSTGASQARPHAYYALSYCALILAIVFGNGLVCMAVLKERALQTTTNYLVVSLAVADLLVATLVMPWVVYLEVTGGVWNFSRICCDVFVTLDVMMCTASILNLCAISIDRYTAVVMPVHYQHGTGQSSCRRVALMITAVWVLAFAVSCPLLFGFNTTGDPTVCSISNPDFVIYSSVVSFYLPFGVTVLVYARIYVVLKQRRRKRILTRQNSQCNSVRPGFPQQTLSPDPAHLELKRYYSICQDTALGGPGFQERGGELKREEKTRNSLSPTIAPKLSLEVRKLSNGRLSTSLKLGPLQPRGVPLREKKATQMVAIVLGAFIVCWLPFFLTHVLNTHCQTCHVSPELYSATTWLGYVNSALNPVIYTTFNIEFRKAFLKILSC
#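 Cells expressing the human receptor were seeded at 1500 cells/well, incubated overnight at 37 degrees C in 5% CO2, then exposed to library compounds with dopamine controls for 90 minutes at 37 degrees C before luminescent detection.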
# LDHA inh: inhibitors of human lactate dehydrogenase A; AID 1347041; 480,000 tested, 0.15% active; activity change, % (values are at about 110 or 230 µM); P00338; purified LDHA, NADH/diaphorase-resazurin fluorescence; hits give low values; in the data active = activity change below about -30%; inconclusive = mostly about -25% to -30%;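 also: plate controls were DMSO wells for no effect and wells without enzyme for full effect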
#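 LDH5 2 nM; NADH 0.06 mM, pyruvate 0.2 mM; 200 mM Tris pH 7.4, EDTA, Tween-20; 5 min RT. Detection: diaphorase 0.133 mg/mL + resazurin 37 µM, fluorescence ex540/em590 at 0 and 20 min; normalized to enzyme-free and DMSO wells.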
# RGS4 inh: blocks human RGS4-accelerated GTP hydrolysis; Transcreener GDP fluorescence polarization, RGS4-accelerated GTP hydrolysis; Potency, µM (highest dose often 114 µM), for inactives: at the highest dose activity change, negative = inhibition, usual class: inhibitors; P49798; 390,000 tested, 0.039% active; active = well fitted inhibition curve with a large enough effect; inconclusive = small, poorly fitted or top-dose-only effect; inactive = no such curve, though single readings can be large or run the other way; also: potency is read from the fitted curve at half-maximal effect; % is scaled to controls: 0 for no effect and ±100 for the full control effect; nearly all actives have a fitted effect of over 75% in size
#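 MLSMR compounds (23 nl, pin-transferred) preincubated 10 min at room temperature with a 500nM (2x) first reagent, then RGS4 at 900nM (2x) plus Transcreener GDP mix added; fluorescence polarization (620/688 nm) read before and after 90 min at 30 °C.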
# DRD3 agonist: activates the human D3 dopamine receptor. max activation, %. 410,000 tested, 0.58% active. D3R DiscoveRx beta-arrestin cells, luminescence, 90 min. P35462. AID 652048; in the data active = max activation above about 30%; also: 0% is about no effect
#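 Cells at 1500/well, incubated overnight, then treated with pinned compounds (dopamine as control) for 90 min at 37 degrees C. DiscoveRx reagent added for 30 - 60 minutes at room temperature; luminescence read.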
# pAkt inh: Akt phosphorylation inhibition | Neuro2A IGF-stimulated pAkt S473 HTRF, 20 min; hits give low values | activity change, % for hits at 50 µM | 360,000 tested, 0.32% active; in the data active = activity change below about -80%; inconclusive = mostly about -51% to -80%; also: % is scaled to controls: 0 for no effect and ±100 for the full control effect
#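 Neuro2A cells (4,500/well, DMEM with 0.5% FBS) were treated with compound at a single 50 µM final concentration, stimulated with 6 nM IGF for 20 min at 37 °C, and lysed. Phospho-Akt Ser473 was read by HTRF as 665/615 ratio ×10^4.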
# PI4K2A block: PI4K2A (human) kinase inhibition; Q9BTU6; purified PI4K2A, ADP-Glo luminescence, 1 h; hits give low values; activity change, negative = inhibition, % at 76.9 µM; 420,000 tested, 0.13% active; AID 1346378; in the data active = activity change below about -50%; inconclusive = mostly about -30% to -49%;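 also: -100% = wells without enzyme as full effect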
#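 PI4K2A activity was measured by ADP-Glo luminescence: enzyme (4 ug/mL stock) and phosphatidylinositol (1.2 mM stock) in Tris pH 7.5/MgCl2/EGTA/Triton X-100 buffer were reacted with ATP (300 microM stock) for one hour at ambient temperature.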
# The depositor's hits bear a star; i = inactive; ? = inconclusive; · = no result given; [ ] = remark or other dose. In the library only some 2.8% were active in any assay of this set; here they are far more common.
SMILES,D3 antag,LDHA inh,RGS4 inh,DRD3 agonist,pAkt inh,PI4K2A block
Cc1ccc(Cc2c(-c3ccc(Br)cc3)nc3cc(C)ccn23)cc1,1,0,·,-1,i,-12
Cc1ccc2c(=O)c(-c3nc(-c4cccc(F)c4)no3)cn(CC(=O)NCc3ccco3)c2n1,·,1,·,·,·,·
COCCOCC(O)CN1CCN(c2ccc(C)cc2)CC1 (configuration not stated),-62*,-20,-6%[11.4 µM],-14,i,5
O=C(CCC(=O)N1CC=C(c2c[nH]c3ncccc23)CC1)c1ccc(F)cc1,·,19,·,·,·,·
Cc1ccc2nc(Cl)c3nnnn3c2c1,-109*,8,-33%,-6,i,-3
Cc1ccc2c(=O)cc(C(=O)Nc3nc4ccc(C)cc4s3)oc2c1,·,-3,·,·,·,·
O=C(C1CCC1)N1CCc2cc(S(=O)(=O)NCCN3CCN(c4ccccc4F)CC3)ccc21,-28,-4,12%,67*,i,5
CCCCNc1c(-c2ccc(OC)c(SC(C)CC)c2)nc2ccc(C)cn12 (configuration not stated),-14,4,9%,13,i,-2
Cc1[nH]n(-c2ccccc2)c(=O)c1C(c1cc(Cl)ccc1O)c1c(C)[nH]n(-c2ccccc2)c1=O,·,-4,?,-10,·,-51*
OC(c1ccc(CN2CCCCC2)cc1)c1ncc(-c2ccccc2)[nH]1 (configuration not stated),-107*,2,·,-15,i,3
CCCCn1c(C)c(C)c(-c2nc3ccccc3[nH]2)c1NC(=O)C(C)C,·,7,·,·,·,·
O=C(O)c1ccc(Oc2nc3ccccc3s2)cc1,-13,?,19%,-2,i,-61*
CCN(CC)CCCNC(=O)Cn1ncn2cccc2c1=O,-73*,-5,7%,-8,i,-6
O=C(NCC1CCN(Cc2cccc(Cl)c2)CC1)Nc1cc(Cl)ccc1Cl,·,2,2%,-27,·,-1
CCc1c(C)sc(NC(=O)c2ccccc2)c1C#N,·,3,·,·,·,·
CS(=O)(=O)N1CCc2cc(NS(=O)(=O)c3ccc4c(c3)CC(=O)N4)ccc21,·,-5,·,·,·,·
c1cncc(-c2nc(-c3ccco3)cs2)c1,-63*,-7,-43%,-4,i,-11
O=S(=O)(c1cccs1)N1CCN(CC(O)COC2CCCc3ccccc32)CC1 (configuration not stated),?,-7,-22%,4,i,-3
COc1ccc(CN=Cc2[nH]c3ccc(Br)c(Cl)c3c2O)cc1,-74*,26,-24%,4,·,7
CCSc1nnc(NC(=O)c2cc3c(s2)CCCC3)s1,31,0,14%,8,-81%*,1
COc1cc(C(C)=O)ccc1OCC(O)CN1CCN(c2ccccc2)CC1 (configuration not stated),?,-7,11%,24,i,9
O=C(NC1CCCC1)c1cc(Cl)nc2ccccc12,·,3,·,·,·,·
COC(=O)C1=C(CS(=O)(=O)c2ccc(OC)cc2)NC(=O)NC1c1cccc(Cl)c1 (configuration not stated),·,-4,·,·,·,·
CCCCNC(=O)c1ccc2nc(CC)c(N(CCC(C)C)CCN(C)C)n2c1,16,-11,·,-12,i,2
C=CCn1c(N)c(C(=O)N2CCN(C)CC2)sc1=S,-54*,-13,-25%,-35,i,-4
O=[N+]([O-])c1cc(S(=O)(=O)C(F)(F)F)ccc1Sc1nc2ccccc2s1,-95*,-3,-41%,-14,i,38
CC(C)Cc1nnc(NC(=O)CSc2nc(=O)cc(N)n2-c2ccccc2)s1,0,-11,-24%,0,-114%*,4
